The structures appear in SMILES notation.

The assay is described as follows: qHTS profiling of the MIPE4 collection as inhibitors of Plasmodium falciparum (3D7) proliferation (AID 743344).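 Further: scaled between DMSO vehicle wells and 0.29 µM artemisinin as full inhibition.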 To be noted: P. falciparum 3D7 in erythrocytes, SYBR Green DNA fluorescence, 72 h; at 28.5 µM unless noted. In short, it runs like this:
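Parasite DNA was quantified by SYBR Green I fluorescence (ex 485, em 535 nm) after overnight lysis in saponin/Triton buffer at room temperature. Cultures at 0.3% parasitemia and 2.5% hematocrit were first exposed to compound for 72 h at 37 C; signals were normalised to artemisinin (0.29 uM) and vehicle wells.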
`O=C(NNC(=O)c1ccc(CNS(=O)(=O)c2ccc(F)c(Cl)c2)cc1)c1ccccc1` returned a parasite growth, % of DMSO control of 371%. For `C[C@](Cc1c[nH]c2ccccc12)(NC(=O)OC1C2CC3CC(C2)CC1C3)C(=O)NC[C@H](NC(=O)CCC(=O)O)c1ccccc1` (some centres not stated) the value was 10%; for `CC(C)N1[N]C(=C2C=c3cc(O)ccc3=N2)c2c(N)ncnc21`, 9.52%; for `COc1ccc(S(=O)(=O)Nc2cccnc2Nc2ccc(O)cc2)cc1`, 64.8%. `OCCN1C[C@H](O)[C@@H](O)[C@H](O)[C@@H]1CO` came in with a parasite growth, % of DMSO control of 96.1%.

`Cc1cnn(C)c1C(=O)Nc1cc(Nc2ccc3c(C=Cc4ccccn4)n[nH]c3c2)ccc1F` gave a parasite growth, % of DMSO control of 4.63%.

On to `CCCCCCCCc1ccc(CCC(N)(CO)CO)cc1`, for which the parasite growth, % of DMSO control turned out to be 9.21%. As for `CC(C)C[C@H](NC(=O)[C@@H](NC(=O)c1cccc(-c2ccccc2)n1)[C@@H](C)O)B(O)O`, the figure is 4.97%; as for `CCN(CC)CCCCNc1ncc2c(n1)N(C)C(=O)N(c1c(Cl)c(OC)cc(OC)c1Cl)C2`, 25.2%. For `CON=C(C(=O)N[C@@H]1C(=O)N2C(C(=O)O)=C(CSC(=O)c3ccco3)CS[C@H]12)c1csc(N)n1` the value was 88.2%; for `O=c1c(O)c(-c2ccc(O)c(O)c2)oc2cc(O)ccc12`, 5.73%. For `CO[C@@H]1[C@@H](O)[C@H](O)[C@@H](n2c3c(Cl)cccc3c3c4c(c5c6cccc(Cl)c6[nH]c5c32)C(=O)NC4=O)O[C@@H]1CO` the value was 7.5%. Take `CC(C)n1cnc2c(NCCc3ccc(O)cc3)nc(-c3csc4ccccc34)nc21`: the parasite growth, % of DMSO control was 5.76%. For `COc1cc(C(=O)NC2CCN(C)CC2)ccc1Nc1ncc2c(n1)N(C1CCCC1)CCC(=O)N2C(C)C` the value was 5.76%. For `Oc1ccc([C@@H]2Oc3ccc(O)cc3[C@@H]3CCC[C@@H]32)cc1` the value was 43.6%; for `CC(=O)[C@]1(O)Cc2c(O)c3c(c(O)c2[C@@H](O[C@H]2C[C@H](N)[C@@H](O)[C@H](C)O2)C1)C(=O)c1ccccc1C3=O`, 27.7%; for `CC(C)(O)[C@H]1CC[C@@](C)([C@H]2[C@@H](O)C[C@@]3(C)[C@@H]4C[C@H](O[C@@H]5O[C@H](CO)[C@@H](O)[C@H](O)[C@@H]5O)[C@H]5C(C)(C)[C@@H](O[C@@H]6OC[C@@H](O)[C@H](O)[C@@H]6O)CC[C@@]56C[C@@]46CC[C@]23C)O1`, 90.6%.

`O=C(NCc1ccccc1)[C@H](Cc1ccccc1)NC(=O)[C@@H]1O[C@@H]1C(=O)NCCc1ccc(O)cc1` displayed a parasite growth, % of DMSO control of 17.3%. Turning to `OCc1ccccc1O[C@@H]1O[C@H](CO)[C@H](O)[C@H](O)[C@H]1O`, the parasite growth, % of DMSO control came out at 95.9%. For `O=C(Nc1nnc(-c2ccco2)o1)c1cc(-c2ccccc2)nc2ccccc12` the value was 51.6%. `c1cc(CN2CCCNCCNCCCNCC2)ccc1CN1CCCNCCNCCCNCC1` displayed a parasite growth, % of DMSO control of 91.4%. For `CNC(=O)Nc1ccc(-c2nc(N3CC4CCC(C3)O4)c3cnn(C4CCC5(CC4)OCCO5)c3n2)cc1` the value was 5.91%.

(Values after PubChem BioAssay (NCATS).)
